Source: the OligoGym collection

target: RGS9; assay: pooled miR-30 sensor sort-seq; sequence = guide strand; settings: shRNA
Note: reference of the scale not given here.

Sequence	sensor-assay potency score (higher = more potent)
TATCTGTCTGCTTTGTTCCTCT	-0.0404
TTTTTGACAGCAACGACTGTTT	-0.217
TTCCTTTTCATATTCTTCCAAA	-0.756
TGACTTTGGACTGATCTCCATA	-0.742
TTGCCATCTATGTTGATCCAGC	-0.689
TTCTTTTTGATATTTCGCTTGG	-0.579
TTTCTTTTTGATATTTCGCTTG	-0.178
TTGTTTCTTGACTTCATTCGGA	0.389
TTGCAGAACATCACTTCCTGTC	0.603

target: RHBDL3; assay: as above; settings: shRNA

Sequence	sensor-assay potency score (higher = more potent)
TAATGTAGCCTGTGTTCCCAGG	-0.768
TTGAACTGGCACTTCATGCCTG	0.341
AAACTGATCAAACAGGACTTTC	-1.76
TGAACTGGCACTTCATGCCTGA	0.0699
ATCCGCAGCAGCTTGAACTGGC	-0.0826
TAGGCTGACAAAATCCTGGTAG	0.858
AAATCCACCACAGTGACTGGTC	0.238
TTGCCTGTGCTAATGTAGCCTG	-0.542
TGATCAAACAGGACTTTCCAGT	-0.423
TAGCTGTCATAGTACCACTTGC	-0.706
TTAGGCTGACAAAATCCTGGTA	0.00913
TGTCATAGTACCACTTGCGGTC	-0.531

target: RHOF; assay: as above; settings: shRNA

Sequence	sensor-assay potency score (higher = more potent)
TTGATGAGGACGTTGTCGTAGC	0.173
TAGCAGATGAGCACGAGGTGGG	0.0207
ATGAGCAGCGAGGTCTTGCCGC	-1.07
TTGCTGCCAACGGTCACGCTGG	-0.873
TTCCTCAGGTCTGTCTTGCAGC	-0.598
TAGAGAGCAGCTCGGATCTGTT	-0.736
TTCAGCTCCTTCCTGCCCGGAC	-0.816
TACTTCTCGAACACCGATGGGG	0.0393
TAGTCTTCTTGCCCGGCCGTGT	-1.09
AAACTTGGCGGAACATTCCAGG	-0.805
TAGGTGATGGGCTCCAGCTGGG	-0.461
TCCAGGTAGAGAGCAGCTCGGA	-1.54

target: RHOH; assay: as above; settings: shRNA

Sequence	sensor-assay potency score (higher = more potent)
TAAGGGCTGAGCACTCCAGGTA	-0.636
TGTTCTCGTACACTGTGGGCTT	-0.393
TCCATGAAGACGTCCACCCCTG	-1.1
TTGACGGCAGTTCGGACGGCGC	-1.65
TTGATGGAGAAGAGCCTCCTTC	-0.911
TTCACTTGTAGAGTGTAGTTAG	0.0342
TTCTTCAAGTTCAGGAATGAGT	-0.86
